# Compounds with a hit are over-represented: about 8.9% of the library has one in this group of screens.
# KB-3-1 tox: kills parental KB-3-1 adenocarcinoma cells; Potency, µM (highest dose often 46.1 µM), usual class: cytotoxic; 400,000 compounds, 1.4% hits; KB-3-1 viability, CellTiter-Glo ATP luminescence, 72 h; also: potency is read from the fitted curve at half-maximal effect; % is scaled to controls: 0 for no effect and ±100 for the full control effect; nearly all actives have a fitted effect of over 60% in size
#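 Using CellTiter-Glo luminescence, growth of non-resistant KB-3-1 adenocarcinoma cells is assessed 72 h after pin-tool compound addition at 37 °C. Normalized responses across the concentration series yield fitted curves.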
# MCF10A rereplic: induces DNA re-replication in MCF 10a normal breast cells | 350,000 compounds, 2.9% hits | Potency, µM (titrated, usually from 46.1 µM), inactives show at the top dose activity, positive = re-replication, actives largely listed as activators | MCF 10A DNA re-replication, Hoechst nuclear intensity, 48 h; also: potency is read from the fitted curve at half-maximal effect; % of control where 0% means no effect; nearly all actives have a fitted effect of over 50% in size
# DRD3 agonist: agonists of human D3 dopamine receptor; P35462; D3R DiscoveRx beta-arrestin cells, luminescence, 90 min; max activation, %; 410,000 compounds, 0.58% hits; AID 652048; in the data active = max activation above about 30%; also: 0% is about no effect
# Target sequence (P35462 whole entry, looked up): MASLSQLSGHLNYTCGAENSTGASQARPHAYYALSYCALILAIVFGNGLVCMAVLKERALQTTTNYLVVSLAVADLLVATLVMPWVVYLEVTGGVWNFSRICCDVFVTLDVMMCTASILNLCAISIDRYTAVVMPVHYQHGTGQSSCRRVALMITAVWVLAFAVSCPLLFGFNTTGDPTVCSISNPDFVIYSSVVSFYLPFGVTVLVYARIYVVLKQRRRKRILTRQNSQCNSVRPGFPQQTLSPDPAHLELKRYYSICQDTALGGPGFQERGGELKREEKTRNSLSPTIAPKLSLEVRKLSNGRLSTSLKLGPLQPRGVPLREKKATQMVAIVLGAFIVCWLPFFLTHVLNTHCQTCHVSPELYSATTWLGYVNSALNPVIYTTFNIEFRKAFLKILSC
#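 Agonist mode: compounds and dopamine controls were applied to plated cells for 90 min at 37 degrees C after an overnight attachment at 1500 cells/well. Luminescent read-out followed 30 - 60 minutes at room temperature with DiscoveRx detection reagent.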
# KB-V1 MDR tox: KB-V1 MDR subline cytotoxicity; 400,000 compounds, 3.4% hits; Potency, µM (top dose mostly 46.1 µM), hits mostly cytotoxic; KB-V1 MDR cells viability, CellTiter-Glo, 72 h; also: potency is read from the fitted curve at half-maximal effect; % is scaled to controls: 0 for no effect and ±100 for the full control effect; nearly all actives have a fitted effect of over 60% in size
#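 Potencies derive from concentration-effect curves fitted to normalized luminescence (CellTiter-Glo) of KB-V1 cells treated for 72 h at 37 degrees C in phenol-red-free DMEM containing 10% FBS.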
# DRD3 antagonist: D3 dopamine receptor (human) antagonism. P35462. D3R cells, DiscoveRx beta-arrestin luminescence, antagonist mode; active compounds read low. max response, negative = inhibition, %. 360,000 compounds, 2.5% hits. AID 652054; in the data active = max response below about -50%; inconclusive = no clear call, values can overlap the other calls; also: % is scaled to controls: 0 for no effect and ±100 for the full control effect
#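 Cells expressing the human receptor were seeded at 1500 cells/well, incubated overnight at 37 degrees C in 5% CO2, then exposed to library compounds with dopamine controls for 90 minutes at 37 degrees C before luminescent detection.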
# SW480 rereplic: DNA re-replication induction in SW480 cells; 340,000 compounds, 1.8% hits; SW480 DNA re-replication, Hoechst DNA content imaging, 48 h; AID 624297; Potency, µM (titrated, usually from 46.1 µM), inactives show top-dose re-replication activation, usual class: activators; also: potency is read from the fitted curve at half-maximal effect; % of control where 0% means no effect; nearly all actives have a fitted effect of over 55% in size
#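 Treated cells incubate 48 hr (37 C, 5% CO2), are stained 40 min with Hoechst, and nuclear fluorescence is enumerated; a rise in nuclei with high DNA signal marks re-replication.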
# * = called active by the depositor; i = inactive; ? = inconclusive; / = no result given; [ ] = another dose, or the depositor's remark. Unless noted, calls follow the shape of the dose curve; as a rule, active = well fitted curve in the direction sought with a large enough effect; inconclusive = small, poorly fitted or top-dose-only effect, or another doubt; inactive = no such curve, though single readings can be large; an effect the other way counts as inactive or inconclusive.
SMILES,KB-3-1 tox,MCF10A rereplic,DRD3 agonist,KB-V1 MDR tox,DRD3 antagonist,SW480 rereplic
CCn1nc(C(=O)OCC(=O)N(CCC#N)c2ccccc2)c2ccccc2c1=O,i,-6%,9,?,1,-8%
Cc1ccc(N(Cc2ccccc2)C(=O)c2cc(S(=O)(=O)N3CCOCC3)ccc2F)cc1,i,20%,1,9.2µM*,19,-1%
CCCCC(=O)N(C)c1c(C)nc2ccc(C(=O)N(CC)CCN(C)C)cn12,i,/,-6,i,0,/
Cc1nc(C(=O)Nc2ccc(Cl)cc2)nn1-c1ccc([N+](=O)[O-])cc1,i,-182%[0.0737 µM],1,i,-12,-5%
CCOC(=O)c1c(C)[nH]c(C(=O)N/N=C/c2ccc(OC)c(OC)c2)c1C,?,14%,5,i,5,?
CC(C)c1ccc2[nH]c(O)c(N=NC(=O)c3cccc(S(=O)(=O)Nc4ccccc4Cl)c3)c2c1,i,15µM*,6,i,-10,-3%
CC(C)Cc1nc(N2CCN(C(=O)c3ccccc3)CC2)c(C#N)c2c1CCC2,i,?,0,i,16,15%
N#Cc1c(NC(=O)COC(=O)C2CC3C=CC2C3)oc(-c2ccccc2)c1-c1ccccc1 (stereo not drawn),i,18µM*,-4,i,?,-40%
CCOC(=O)/C=C/C(=O)Nc1nccs1,i,18µM*,-8,i,-20,?
CCN(CC)c1ccc(/C=N/NC(=O)c2cccc(S(=O)(=O)N3CCOCC3)c2)c(O)c1,7.3µM*,15µM*,0,?,0,?
O=C1Cc2ccccc2C1=C1C=c2ccccc2=C1,?,/,/,i,/,/
Cc1ccc(OCCCCn2ccnc2C)c(C)c1,i,15µM*,-1,?,3,7%
C(=Nc1ccc(/C=C/c2ccnc3ccccc23)cc1)c1cccs1,?,/,/,i,/,/
CC1CCCCC1NC(=O)COC(=O)c1c2c(nc3ccccc13)/C(=C/c1ccco1)CC2 (stereo not drawn),i,16µM*,-2,i,3,15µM*
CCCn1c(CC)nc([N+](=O)[O-])c1S(=O)(=O)c1ccccc1,?,3.7µM*,-3,i,?,?
CCCSc1nsc(NC(=O)CC)n1,i,-1%,8,i,0,10%
Cc1ccc(S(=O)(=O)N2CCOCC2)cc1NS(=O)(=O)c1ccc(F)c(F)c1,i,-3%,1,i,-14,3%
COc1ccc(NC(=O)c2cnc(N3CCCCC3)c3ccccc23)cc1Cl,i,/,3,i,/,/
CCOC(=O)Nc1sc2c(c1C(N)=O)CCCC2,i,/,/,i,/,/
O=C(Cn1cnc2c(nnn2-c2cccc(Cl)c2)c1=O)N1CCCC1,i,4%,4,13µM*,-7,0%
CC(C)C(=O)N1CCN(S(=O)(=O)c2ccc3ccccc3c2)CC1,i,1%,-3,i,6,2.9µM*
Cc1cccc(NC(=O)C2CCN(S(=O)(=O)c3cccs3)CC2)n1,i,3%,3,23µM*,21,-1%
CCOC(=O)C1(Cc2ccccc2C(F)(F)F)CCN(C2CCCC2)CC1,i,?,-27,i,-19,10%
N=c1c(C(=O)NCC2CCCO2)cc2c(=O)n3ccccc3nc2n1C1CCCCC1 (stereo not drawn),i,15µM*,-14,i,-12,?
COc1ccc(NS(=O)(=O)c2cc(NC(=O)Cc3cccs3)ccc2C)cc1,i,16µM*,4,i,9,?
C=CCNC(=O)C1CC1(c1ccccc1)c1ccccc1 (stereo not drawn),i,3%,-2,18µM*,?,-97%
Nc1nc2ncccn2c1-c1ccc(F)cc1,i,/,2,i,2,/
CCCN[C@H]1CCc2nc(N)sc2C1,i,8%,88*,i,5,-2%
CC(C)COC(=O)N1CCCC1C(=O)O (stereo not drawn),i,6.5µM*,11,i,47,0.73µM*

# Compound activity as filed in PubChem BioAssay.
